From ChEMBL document CHEMBL3988442, “University of Dundee, Small-Polar-MMV Screening Library” (2021) come the findings set out here.

SMILES strings stand for the structures. In all, about 48,000 compounds went through this assay and about 13,000 (27%) showed an effect of 50% or more. This is one part of the list.

In the assay the test system is Wolbachia pipientis. The assay can be described thus: Anti-Wolbachia Cell-Based Screen. Format: functional. Details: scale not given: in the data most compounds retested in dose-response had high values. As to conditions: 5 µM.
As for `CCn1ccnc1CN1CCCN(C(=O)c2cncnc2C)CC1`, the “Percent Effect” value is -6.711%.
Consider `O=C(C1=CCCC1)N1C[C@@H]2COC[C@]2(COCc2ccncc2)C1`, for which the “Percent Effect” value is given as 94.55%.
On to `CCc1ccc(C(=O)N2CCCC(c3noc(CC)n3)C2)o1` (stereo unspecified), for which the “Percent Effect” value is 3.526%.
To `CN(C)c1nc2c(c(=O)[nH]1)CCN(C(=O)c1c[nH]c(=O)c(Cl)c1)C2` belongs 24.13%; to `CCN1CCN(C2CCN(C(C(N)=O)c3ccccc3)CC2)C1=O` (stereo unspecified), -3.87%.
Turning to `COc1ccc(OC)c(C2CCN(C3CCOCC3)C2)c1` (stereo unspecified), the “Percent Effect” value was 1.409%.
Next, `O=C(O)C(F)(F)F.OCCOCc1n[nH]c2c1CN(Cc1ccccn1)C2`: -2.311%; `Cc1noc(C(C)N2CCN(CCn3ccccc3=O)CC2)n1` (stereo unspecified): 1.866%; `Cc1cc(CN(C)C(=O)NC(C)Cc2ccco2)no1` (stereo unspecified): 4.671%.
To `CC(C)CC(NC(=O)c1cccc(F)c1F)C(=O)Nc1cc[nH]n1` (stereo unspecified) belongs -2.094%; to `Cc1noc([C@H]2C[C@@H]3CCN(CC4CCOCC4)C[C@H]3O2)n1.O=C(O)C(F)(F)F`, 8.046%; to `CC(c1ccc(C(F)(F)F)cc1)N1CCN(CCS(C)(=O)=O)CC1` (stereo unspecified), -14.82%.
`COCC(NC(=O)NCc1ccc(C)c(F)c1)c1ccco1` (stereo unspecified): the “Percent Effect” value is reported as 5.842%.
Next, `Cc1cc(C)nc(NC2CCN(CCOC(C)C)CC2)n1`: 107%; `COc1ccc(C(CNC(=O)c2cnc(C)cn2)N2CCOCC2)cc1` (stereo unspecified): 15.25%; `CC(C)OCCCNC(=O)c1ccc(-c2ccco2)[nH]c1=O`: -5.072%.
As for `CCOCCOCc1cccc(CNc2cncc(-n3cccn3)n2)c1`, the “Percent Effect” value was 5.599%.
Next, `NC(=O)NC(CC(=O)N1CCc2sccc2C1)c1cccc(Br)c1` (stereo unspecified): 93.59%.
Next, `CC(c1ncc(-c2ccccc2)o1)N1CCN(C(=O)N(C)C)CC1` (stereo unspecified): 106.8%.
Turning to `CCn1cc(CN2CCCN(C(=O)CCc3ccncc3)CC2)cn1`, the “Percent Effect” value is on record as -3.575%.
For `CCOCCn1c(=O)n(Cc2ccc(F)cc2)c2ncc(C(=O)O)cc21`, the “Percent Effect” value is reported as 0.5283%.
Next, `O=C1CC2(CCN(C(=O)c3ccc4c(c3)CCCO4)C2)C(=O)N1` (stereo unspecified): -2.87%.
Next, `Cc1c(F)cccc1S(=O)(=O)N(C)CC(C)O` (stereo unspecified): 10.31%; `Cc1cccc(CN2Cc3ncn(C)c3C(COCC(=O)N(C)C)C2)n1.O=C(O)C(F)(F)F.O=C(O)C(F)(F)F.O=C(O)C(F)(F)F` (stereo unspecified): 115.6%.
To `COc1cccc(OC)c1-c1ccnc2cc(CC(=O)N(C)C)nn12` belongs 89.81%; to `c1ccc2[nH]c(C3CCN(Cc4nnc(C5CC5)o4)CC3)cc2c1`, 10.45%.
For the molecule `O=C(Cn1cnnn1)NCC1(O)CCCc2ccccc21` (stereo unspecified), the “Percent Effect” value was found to be -5.769%.
Take `FC(F)c1nnc2ccc(N3CCC4(CCCCC4)C3)nn12`: the “Percent Effect” value is -13.07%.
Consider `CC(C)c1n[nH]c(C2CN(Cc3ccno3)CCO2)n1` (stereo unspecified), for which the “Percent Effect” value is given as 2.718%.
Next, `Cc1nn(C)cc1NC(=O)CN1CCC(Oc2cnccn2)CC1`: 129.5%; `Cc1ccc2c(c1)SCC(=O)N2Cc1noc(C2CCCO2)n1` (stereo unspecified): 109.6%; `CC(C)OC(=O)N1CCCCC1CCn1cccn1` (stereo unspecified): 30.12%.
In the case of `CC(C)N1CCOCC2(CN(Cc3ccco3)CCO2)C1` (stereo unspecified), the “Percent Effect” value came out at -3.394%.
To `CC(C)CCN1CC2(CCCN(C(=O)c3cscn3)C2)CCC1=O` (stereo unspecified) belongs -17.51%; to `Cc1ccc(NC(=O)CN[C@H](C(N)=O)C(C)C)cc1F`, -36.68%; to `Cn1cccc1C(=O)NCc1cn2c(n1)CN(Cc1cccnc1)CC2.O=C(O)C(F)(F)F.O=C(O)C(F)(F)F`, -5.868%.
Regarding `COCCN(C)S(=O)(=O)c1cc(C)cc(F)c1`, the “Percent Effect” value is listed as -0.1957%.
To `CCc1cnc(N)nc1NCCn1cc(Cl)cn1` belongs -1.568%; to `N#Cc1cccc(NC(=O)N2CCCC(N3CCCC3=O)C2)c1` (stereo unspecified), -2.402%.
Regarding `COc1ccc(C)cc1-n1cnnc1C1CCCN(C)C1` (stereo unspecified), the “Percent Effect” value was 8.034%.
For `CCc1ccc(O)c(C(=O)N2CCN(CC(=O)N(CC)CC)CC2)c1`, the “Percent Effect” value is recorded as 11.73%.
Take `CC(C)Nc1nc(O)cc(C2CC(=O)N(C3CCCCC3)C2)n1` (stereo unspecified): the “Percent Effect” value is reported as 137.6%.
Next, `CN(C)CCN1C[C@@H]2CN(c3ccccc3)C[C@@H]2C1=O.O=C(O)C(F)(F)F`: 89.24%; `CCC(C)(NCC(=O)Nc1nc(C)cs1)c1nc(C)cs1` (stereo unspecified): -9.944%.
Next, `CCc1cc(CN(C)Cc2nc(-c3sccc3C)oc2C)on1`: -5.101%; `O=C(Cc1cn2ccsc2n1)N1CCOCC(O)(CN2CCCC2)C1` (stereo unspecified): 4.067%; `COc1cccc(Cl)c1-c1cc(CN)ccc1F`: -5.951%.
As to `O=C(C1CC1)N1CC[C@H](c2nnc(Cc3c[nH]c4ccccc34)o2)C1`, the “Percent Effect” value was determined as -9.274%.
In the case of `CC(C)C(C)NC(=O)Nc1ccc(CS(=O)(=O)C(C)C)cc1` (stereo unspecified), the “Percent Effect” value worked out at 98.92%.
For `O=C1CCC2(CCCN(C(=O)c3ccc[nH]3)C2)CN1Cc1cccnc1` (stereo unspecified), the “Percent Effect” value was -3.42%.
Next, `NC(=O)C1Cn2ccnc2C2(CCN(C(=O)NC3CCCC3)CC2)O1.O=C(O)C(F)(F)F` (stereo unspecified): 99.21%.
To `CC(C)(C)c1cc(NC(=O)C2CCCO2)n(-c2ccccn2)n1` (stereo unspecified) belongs -31.1%; to `O=C(NCC1CC1)C1CCC2(CCN(C(=O)c3cnccn3)CC2)O1` (stereo unspecified), 100.2%.
Next, `CC(=O)c1ccc(N2CCC3(CC2)CC(=O)N(C)C3)nc1`: 9.989%; `Cc1cc(C)n(CC2CCCN2C(=O)c2cc[nH]n2)n1` (stereo unspecified): 9.629%; `CN(C)C(=O)CN1CCC2(C1)CN(CC1CCOC1)C2.O=C(O)C(F)(F)F.O=C(O)C(F)(F)F` (stereo unspecified): -5.986%.
